The results in this text go back to PubChem BioAssay (NCI).

The nature of assay [1]: NCI Yeast Anticancer Drug Screen. Data for the rad50 strain (AID 155).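 Also: 0% = growth of vehicle-only cultures of the same strain.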 Particulars: S. cerevisiae rad50 strain growth inhibition, stronger effect = higher value. Summed up:
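Cells are treated with compound, grown, and their growth is then scored against vehicle-only cultures of the same repair-deficient yeast strain.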

The nature of assay [2]: NCI Yeast Anticancer Drug Screen. Data for the mec2-1 strain (AID 157). The note with it: S. cerevisiae mec2-1 strain, stronger effect = higher value. The method in brief:
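Strain: mec2-1 (DNA repair/cell cycle alteration). Compound exposure, then growth measured; inhibition expressed relative to vehicle.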

Assay [3] can be described thus: NCI Yeast Anticancer Drug Screen. Data for the sgs1 mgt1 strain (AID 161).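 Also: 0% = growth of cultures given vehicle only.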 Particulars: S. cerevisiae sgs1 mgt1 strain, stronger effect = higher value. Summed up:
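Read-out: growth inhibition vs vehicle controls. Cells: mutant yeast strain deficient in DNA damage repair.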

Assay [4] in a line: NCI Yeast Anticancer Drug Screen. Data for the cln2 rad14 strain (AID 165).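 Also: 0% = growth equal to vehicle treated cultures.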 The note with it: S. cerevisiae cln2 rad14 strain, stronger effect = higher value. The method in brief:
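Compounds are applied to the cln2 rad14 yeast strain, and growth is then compared with that of vehicle-treated cultures to give inhibition.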

A short description of assay [5]: NCI Yeast Anticancer Drug Screen. Data for the bub3 strain (AID 167). Particulars: S. cerevisiae bub3 mutant strain, stronger effect = higher value. The method in brief: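 Part of a panel of yeast mutants defective in DNA damage repair or cell cycle regulation. Each strain is grown with compound, and inhibition is calculated relative to solvent-treated cultures.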
Assay [6] is described as follows: NCI Yeast Anticancer Drug Screen. Data for the mlh1 rad18 strain (AID 175). The note with it: S. cerevisiae mlh1 rad18 strain growth inhibition, stronger effect = higher value. The method in brief: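 Read-out is yeast growth inhibition, calculated against vehicle-only controls. The compound was applied to a strain engineered with DNA damage repair alterations.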
The mark [7] stands for this setting: at 5.0 µM (retest, dose inferred, filed as 0.5).
[8] abbreviates: at 50.0 µM (retest, dose inferred, filed as 5.0).

The panel holds about 79,000 compounds, 15% with a hit somewhere; the sample as a whole holds those more often. Values without a mark were called inactive. Calls of active or inactive are those of the source. Rule as the data show it: active = growth inhibition above about 70%; inactive = the rest.

For the compound `O=S(=O)(CCCl)Cc1ccccc1`, the growth inhibition in assay [1] (setting [7]) is -145%; in assay [1] (setting [8]), -144%; in assay [1] (at 50.0 µM) it was 5.2%; in assay [2] (setting [7]), -45%; in assay [2] (setting [8]), -39%; in assay [2] (at 50.0 µM), -0.4%. Moreover, the growth inhibition in assay [3] (setting [7]) was -61%; in assay [3] (setting [8]) it was -37%; in assay [3] (at 50.0 µM) it was 14%; in assay [4] (setting [7]), -50%; in assay [4] (setting [8]), -50%; in assay [4] (at 50.0 µM), 10.7%. Moreover, the growth inhibition is -69% in assay [5] (setting [7]); -66% in assay [5] (setting [8]); 10.7% in assay [5] (at 50.0 µM); -144% in assay [6] (setting [7]); -100% in assay [6] (setting [8]); 10.8% in assay [6] (at 50.0 µM).
For the compound `O=S(=O)(Nc1ccccc1)c1ccccc1C=C(c1ccccc1)c1ccccc1`, the growth inhibition was 37% in assay [1] (setting [7]); 75% (active) in assay [1] (setting [8]); 85.1% (active) in assay [1] (at 50.0 µM); 35% in assay [2] (setting [7]); 90% (active) in assay [2] (setting [8]); 86% (active) in assay [2] (at 50.0 µM). Moreover, the growth inhibition was 46% in assay [3] (setting [7]); 90% (active) in assay [3] (setting [8]); 86.5% (active) in assay [3] (at 50.0 µM); 13% in assay [4] (setting [7]); 84% (active) in assay [4] (setting [8]); 80.3% (active) in assay [4] (at 50.0 µM). Moreover, the growth inhibition is 43% in assay [5] (setting [7]); 82% (active) in assay [5] (setting [8]); 80.3% (active) in assay [5] (at 50.0 µM); 81% (active) in assay [6] (setting [7]); 84% (active) in assay [6] (setting [8]); 85.8% (active) in assay [6] (at 50.0 µM).
As for `N#C/C(=C\C(Cl)=C/c1ccccc1)C(N)=S`, the growth inhibition in assay [1] (setting [7]) was 68%; in assay [1] (setting [8]) it was 97% (active); in assay [1] (at 50.0 µM) it was 50.1%; in assay [2] (setting [7]) it was 45%; in assay [2] (setting [8]) it was 99% (active); in assay [2] (at 50.0 µM), 40.5%. The growth inhibition in assay [3] (setting [7]) is 91% (active); in assay [3] (setting [8]) it was 98% (active); in assay [3] (at 50.0 µM), 43.2%; in assay [4] (setting [7]), 16%; in assay [4] (setting [8]), 95% (active); in assay [4] (at 50.0 µM), 98% (active). Besides, the growth inhibition in assay [5] (setting [7]) is 79% (active); in assay [5] (setting [8]), 98% (active); in assay [5] (at 50.0 µM), 99% (active); in assay [6] (setting [7]) it was 86% (active); in assay [6] (setting [8]), 98% (active); in assay [6] (at 50.0 µM), 40.4%.
`Cc1ccsc1C(=S)Nc1ccc(Cl)c(/C=N/OC(C)C)c1`: the growth inhibition in assay [1] (setting [7]) was 4%; in assay [1] (setting [8]) it was 15%; in assay [1] (at 50.0 µM) it was 32%; in assay [2] (setting [7]), 9%; in assay [2] (setting [8]), 14%; in assay [2] (at 50.0 µM), 19.9%. For the same compound, the growth inhibition was 7% in assay [3] (setting [7]); 31% in assay [3] (setting [8]); 21.6% in assay [3] (at 50.0 µM); 2% in assay [4] (setting [7]); 17% in assay [4] (setting [8]); 44.8% in assay [4] (at 50.0 µM). Further, the growth inhibition is 13% in assay [5] (setting [7]); 43% in assay [5] (setting [8]); 23.1% in assay [5] (at 50.0 µM); 12% in assay [6] (setting [7]); 14% in assay [6] (setting [8]); 55.2% in assay [6] (at 50.0 µM).
For the compound `O=C(N/C(=C\c1ccc2c(c1)OCO2)c1nc2ccccc2s1)c1ccccc1`, the growth inhibition was 19% in assay [1] (setting [7]); 98% (active) in assay [1] (setting [8]); 97% (active) in assay [1] (at 50.0 µM); 1% in assay [2] (setting [7]); 98% (active) in assay [2] (setting [8]); 97.9% (active) in assay [2] (at 50.0 µM). The growth inhibition in assay [3] (setting [7]) was 38%; in assay [3] (setting [8]), 98% (active); in assay [3] (at 50.0 µM) it was 98.1% (active); in assay [4] (setting [7]) it was 10%; in assay [4] (setting [8]), 97% (active); in assay [4] (at 50.0 µM), 96.8% (active). Further, the growth inhibition in assay [5] (setting [7]) was 19%; in assay [5] (setting [8]) it was 98% (active); in assay [5] (at 50.0 µM), 96.8% (active); in assay [6] (setting [7]), 18%; in assay [6] (setting [8]), 97% (active); in assay [6] (at 50.0 µM), 97.5% (active).
With `NC(=O)C12OC3CC(CC(C3)O1)O2`, the growth inhibition was -25% in assay [1] (setting [7]); -10% in assay [1] (setting [8]); 5.95% in assay [1] (at 50.0 µM); -8% in assay [2] (setting [7]); -17% in assay [2] (setting [8]); 11.4% in assay [2] (at 50.0 µM). Also, the growth inhibition in assay [3] (setting [7]) was -9%; in assay [3] (setting [8]), 12%; in assay [3] (at 50.0 µM), 11.3%; in assay [4] (setting [7]), -1%; in assay [4] (setting [8]), 3%; in assay [4] (at 50.0 µM), 71.2% (active). In addition, the growth inhibition in assay [5] (setting [7]) was 2%; in assay [5] (setting [8]), 5%; in assay [5] (at 50.0 µM) it was 2.75%; in assay [6] (setting [7]) it was 9%; in assay [6] (setting [8]), -22%; in assay [6] (at 50.0 µM), 11.2%.
Consider `CCCCCCCCCCNCCSSCCNC(C)=O`, for which the growth inhibition in assay [1] (setting [7]) was 89% (active); in assay [1] (setting [8]), 98% (active); in assay [1] (at 50.0 µM), 99.2% (active); in assay [2] (setting [7]) it was 87% (active); in assay [2] (setting [8]), 99% (active); in assay [2] (at 50.0 µM) it was 99.4% (active). Moreover, the growth inhibition was 97% (active) in assay [3] (setting [7]); 99% (active) in assay [3] (setting [8]); 99.3% (active) in assay [3] (at 50.0 µM); 79% (active) in assay [4] (setting [7]); 92% (active) in assay [4] (setting [8]); 98.4% (active) in assay [4] (at 50.0 µM). Moreover, the growth inhibition in assay [5] (setting [7]) is 90% (active); in assay [5] (setting [8]), 98% (active); in assay [5] (at 50.0 µM), 99.5% (active); in assay [6] (setting [7]), 90% (active); in assay [6] (setting [8]), 99% (active); in assay [6] (at 50.0 µM), 99.3% (active).
For `C/C=C(/CCC1NCCC2c3ccccc3NC12)[Si](C)(C)C` (configuration not stated), the growth inhibition in assay [1] (setting [7]) was 1%; in assay [1] (setting [8]), 8%; in assay [1] (at 50.0 µM), 10.2%; in assay [2] (setting [7]), -5%; in assay [2] (setting [8]), 8%; in assay [2] (at 50.0 µM), 7.15%. Besides, the growth inhibition in assay [3] (setting [7]) was -2%; in assay [3] (setting [8]), 37%; in assay [3] (at 50.0 µM) it was 59.6%; in assay [4] (setting [7]), -5%; in assay [4] (setting [8]), 0%; in assay [4] (at 50.0 µM), 0.15%. The growth inhibition in assay [5] (setting [7]) is -3%; in assay [5] (setting [8]) it was 15%; in assay [5] (at 50.0 µM) it was 5.6%; in assay [6] (setting [7]), -4%; in assay [6] (setting [8]), 37%; in assay [6] (at 50.0 µM), 44.5%.
Consider `Cc1cc[n+](C2CCC3(C)C(=CCC4C3CCC3(C)C(C(C)CCCC(C)C)CCC43)C2)cc1` (configuration not stated), for which the growth inhibition in assay [1] (setting [7]) is 91% (active); in assay [1] (setting [8]) it was 97% (active); in assay [1] (at 50.0 µM), 95.8% (active); in assay [2] (setting [7]), 16%; in assay [2] (setting [8]), 98% (active); in assay [2] (at 50.0 µM), 96% (active). The growth inhibition is 69% in assay [3] (setting [7]); 98% (active) in assay [3] (setting [8]); 98% (active) in assay [3] (at 50.0 µM); 26% in assay [4] (setting [7]); 97% (active) in assay [4] (setting [8]); 64.3% in assay [4] (at 50.0 µM). In addition, the growth inhibition in assay [5] (setting [7]) was 75% (active); in assay [5] (setting [8]), 97% (active); in assay [5] (at 50.0 µM) it was 96.2% (active); in assay [6] (setting [7]) it was 71% (active); in assay [6] (setting [8]) it was 97% (active); in assay [6] (at 50.0 µM), 97.7% (active).
